# This is one part of a sample in which hits are shown more often than they occur.
# Tg IFNy HTS: T. gondii growth inhibition under IFN-gamma. AID 1259416. actives 3.8% (n = 69,000). activity change, negative = inhibition, % (test concentration not listed). Toxoplasma gondii growth in IFN-gamma-treated host cells; active compounds read low; in the data active = activity change below about -70%, passing the limit was not always enough;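 note: host cells are HeLa cells infected with Toxoplasma gondii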
# The depositor's hits bear a star; ! = a repeat was not active.
SMILES,Tg IFNy HTS
Cc1cccc(NC(=O)Nc2ccc(C)c(Cl)c2)n1,-31
O=C(OCCCN1CCOCC1)c1ccc(O)cc1O,-5
O=C(c1ccnc(-n2cnnc2)c1)N1CCOC(CCCc2ccccc2)C1 (stereo not drawn),8
COCCc1noc(CN2CCC(O)(c3ccc(C)cn3)CC2)n1,-7
Cc1ccccc1CNC1=NCCNC12CCN(S(=O)(=O)c1ccc(C(C)C)cc1)CC2,-23
CC(=O)NCC(=O)N1Cc2nccn2CC(Cn2nc(C)nc2C)C1 (stereo not drawn),-4
COCCN(C)C(C(=O)O)c1ccc(F)c(C)c1 (stereo not drawn),5
Cc1cccc(N2CCC(NCc3c(C)noc3C)CC2)c1C,-24
CCCCOc1ccc(C(C)=O)cc1Cc1c(O)nc(SC)[nH]c1=O,-3
COc1ccc(S(=O)(=O)Nc2ccc3c(c2)C(=O)N([C@@H](C)CO)C[C@@H](C)[C@@H](CN(C)Cc2ccc(C(F)(F)F)cc2)OCCCC[C@H](C)O3)cc1,-120*
Cc1csc(C(C)NC(=O)CCC2(Cc3ccc4ccccc4c3)CCC(=O)N2)n1 (stereo not drawn),6
COC(=O)C[C@](O)(CCCC(C)(C)O)C(=O)O[C@@H]1C(OC)=C[C@]23CCCN2CCc2cc4c(cc2[C@H]13)OCO4,-82*
OCC(O)CN1CCN(c2ccccc2)CC1 (stereo not drawn),-5
COc1ccc(F)cc1CN1CCC(CNS(C)(=O)=O)C1 (stereo not drawn),-2
COc1ccc(NC(=O)Cn2c(=O)cc(C(=O)N3CCOCC3)c3ccccc32)cc1Cl,7
CCCCCOC(=O)Nc1ccc(S(=O)(=O)Nc2ccc(Br)cc2)cc1,-87*
Cc1ccc2c(c1)C(=O)NC1(CCN(C(=O)NCCc3ccccc3)CC1)N2C,-26
CCn1c(-c2cc(NC(=O)c3cnccn3)n[nH]2)cc2ccc(OC)cc21,-103*
CCOC(=O)c1cnc(-c2cccs2)nc1Sc1ccc(Cl)cc1,-43
Cc1cc(C)n(-c2ccc(C(=O)Nc3nc(-c4cc(C)sc4C)cs3)cc2)n1,5
O=C(c1cccc(Cl)c1)N1CCc2c([nH]c3ccccc23)C1c1cccnc1 (stereo not drawn),-82*
COCC(=O)N(C)CCOc1c(C)ccc(C)c1C,-78*
O=C1c2ccccc2-c2ccc(N3CCCCC3)c3cccc1c23,28
CCOc1ccc(NC(=O)N2CCc3nc(-c4cccc(OC)c4)sc3C2)cc1,17
COc1ccc(-c2nnc(-c3nc(Nc4ccc(Br)cc4)c4ccccc4n3)o2)cc1,9
SMILES,Tg IFNy HTS
O=S(=O)(c1ccccc1)N1CC2CN(Cc3cccc(Cl)c3)C2C1 (stereo not drawn),6
COc1cccc(-c2ccc3c(c2)O[C@@H](CN(C)Cc2cccnc2)[C@@H](C)CN([C@H](C)CO)S3(=O)=O)c1,30
c1coc(CN2C[C@@H](OCCCn3cccn3)[C@@H]3OCCC[C@@H]32)c1,-30
CCOC(=O)c1c(C)oc2cc(Br)c(OC(C)C(=O)OCC)cc12 (stereo not drawn),-10
COc1ccc(S(=O)(=O)N2CCc3nc(-c4ccc(OC)c(OC)c4)sc3C2)cc1,-32
CS(=O)(=O)N1Cc2cncn2CC(COCC(=O)N2CCCC2)C1 (stereo not drawn),-4
COc1ccccc1-c1ccc2c(c1)O[C@H](CN(C)CC1CCOCC1)[C@@H](C)CN([C@@H](C)CO)S2(=O)=O,-19
Cc1oc(-c2ccc(C(=O)NCCc3ccccc3)cc2)nc1CN1CCN(c2ccccc2)CC1,-59
COc1cccc([C@H](O)C2CCN(CCc3ccc(F)cc3)CC2)c1OC,10
CCN1c2cc(C)ccc2-n2cccc2C12CCN(C(=O)Nc1cccc(F)c1)CC2,-85*
CCCCN(C)C(=O)c1ccc(-c2nc(CN3CCN(c4ccccc4)CC3)c(C)o2)cc1,-32
OC(CCCN1CCC(O)(c2ccc(Cl)cc2)CC1)c1ccc(F)cc1 (stereo not drawn),-55
CN(C)CC(=O)N1CCCc2c(-c3cccnc3)nn(C)c2C1,392
CCN1C(=O)CCc2cc(NC(=O)c3ccc4c(c3)OCO4)ccc21,-87*
COCCN1C(=O)CCCC12CCCN(c1cccnc1)C2 (stereo not drawn),-38
CC(=O)OC(C)C1CCC2C3CC[C@H]4CC(=O)CCC4(C)C3CCC12C (stereo partly drawn),-97*
CC(C)OCc1ncn2c1CN(C(=O)c1ccc3ccccc3n1)CCC2,3
COc1ccc(-c2nnc(-c3nc(NC4CCCCC4)c4ccccc4n3)o2)cc1,-23
Cc1ncc(-c2ccc(C)c(S(=O)(=O)N[C@@H]3CC[C@@H](N)C3)c2)o1,-4
CC(C)N(C(=O)c1ccccc1-c1ccccc1C(=O)N(C(C)C)C(C)C)C(C)C,-87*
COc1ccc(OC)c(Nc2ncnc3ccc(Br)cc23)c1,-47
Cc1ccc(CN2CCc3cnn(C)c3C2COCC2CC2)o1 (stereo not drawn),2
COc1ccc(S(=O)(=O)N(C)C[C@@H]2Oc3c(NC(=O)c4nc5ccccc5s4)cccc3C(=O)N([C@H](C)CO)C[C@@H]2C)cc1,-40
CCc1nc(OCC(=O)NCc2ccc(C)cc2)c2ccccc2n1,-5
COc1cc(NC(=O)c2c(O)c3cccnc3[nH]c2=O)cc(OC)c1,-14
SMILES,Tg IFNy HTS
CCOCC(=O)N1CCC2(CC1)CC(OCC1CCOCC1)CO2 (stereo not drawn),-40
CC(C)(C)C(=O)Nc1ccc(S(N)(=O)=O)cc1,-47
CC(C)S(=O)(=O)c1cscc1NC(=O)Nc1ccccc1,-1
CN(C)C(=O)CN1CCO[C@@]2(CCC[C@H]2COCc2nccs2)C1,0
CC(C)CCN1C2(CCN(C(=O)NC3CCCC3)C2)c2ccccc2S1(=O)=O (stereo not drawn),-87*
CN(C(=O)c1ccc(-n2cccn2)c(C#Cc2ccccc2)c1)C1CCS(=O)(=O)C1 (stereo not drawn),-3
Cc1cc(C)cc(C(=O)NCCc2csc(-c3ccc(F)cc3)n2)c1,-82*
CCN(CC)CCOc1ccc(/C(=C(\Cl)c2ccccc2)c2ccccc2)cc1,-80*
COc1ccc(-c2cc3cc(OC)c(OC)cc3c(Cc3cccc4ccccc34)n2)cc1,6
FC(F)(F)c1ccc(C2=NCCO2)cc1,25
CCOC(=O)c1noc2nc(C)n(Cc3nc(-c4ccc(C)cc4)oc3C)c(=O)c12,56
Nc1nnc(CSCc2ccc(Cl)cc2Cl)s1,-35
COc1cccc(-c2ccc3c(C4CCCN4C(=O)NC(C)C)nnn3c2)c1 (stereo not drawn),5
CCc1ccc(CNC(=O)Cn2ncc3c(N4CCN(c5ccccn5)CC4)ncnc32)cc1,31
CCCCCc1nc(N)c(C#N)c(-c2ccco2)c1CCCC,-91*
Cc1c(Cl)cccc1NC(=S)NCc1cccnc1,18
O=C1CCC(=O)N1CCSCc1cccc(C(F)(F)F)c1,-5
COc1cccc(-c2ccc3c(c2)O[C@H](CN(C)Cc2cccnc2)[C@@H](C)CN([C@@H](C)CO)S3(=O)=O)c1,-64
COC(=O)c1nnc2c(-c3ccc(Cl)cc3)c(C)nn2c1C,-7

# Screening results (PubChem)
